Pf Dd2 inh: blocks in vitro growth of P. falciparum Dd2 | P. falciparum Dd2 growth, SYBR Green, 72 h | Potency, µM (titrated, usually from 28.9 µM), for inactives: at the highest dose activity, negative = inhibition, most hits filed as inhibitors | 120,000 tested, 4.3% active | AID 1347417; active = well fitted inhibition curve with a large enough effect;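 note: plate controls were DMSO vehicle for no effect and reference drug for full effect; nearly all actives have a fitted effect of over 65% in size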
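Readout: SYBR Green fluorescence, 485 nm excitation, 535 nm emission, after ~16 h lysis at 37C. Before that, Dd2-infected red cells (2.5% hematocrit) grew 72 h with compound, 29 uM top final concentration.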
The depositor's hits bear a star; i = inactive; [ ] = remark or other dose. This excerpt belongs to a sample that is enriched for hits. Potency is the fitted concentration of half-maximal effect.

SMILES | Pf Dd2 inh
COc1ccc(Cl)cc1NC(=O)c1cc2nc(-c3ccc(C)cc3)cc(C(F)(F)F)n2n1 | 19%
O=C1NCc2ccccc2CC12CCCN2Cc1ccc(Cl)cc1 (stereo not drawn) | -13%
CCN1C(=O)C2CC3(CCN(C4CCOCC4)CC3)CN2C1=O (stereo not drawn) | -3%
CCC(=O)N1CCc2sc(C(=O)NCc3ccc(C)cc3)cc2C1 | i
COCCN1CCN(C[C@@H]2C=C(C)[C@H](Cc3nnc(COc4ccc(F)cc4)o3)C[C@H]2C(C)C)CC1 | 5µM*
O=C(NCCc1ccccc1)c1cnn(-c2ccc(F)cc2)c1-n1cccc1 | 4%
CCN1CCN(CC(O)COc2cccc(CNCCc3cccc(C)n3)c2)CC1 (stereo not drawn) | i
COc1cncc([C@@H](NC(=O)CCc2scnc2C)C2CC(O)C2)c1 (stereo partly drawn) | -24%
COc1ccccc1-c1[nH]nc2ncc(-c3ccccc3F)nc12 | -22%[44.1 µM]
COc1ccccc1-c1ncc[nH]1 | 65%[76.6 µM]
COc1ccc(CNC(=O)C[C@@H]2C[C@H]3O[C@H](CNCc4cnccc4C(F)(F)F)[C@@H](O)[C@H]3O2)cc1 | 26%
CN1CC(=O)N(C2CCC2)Cc2c1ncnc2N1CCN(c2ncccn2)CC1 | -17%
CNC(=O)[C@@H]1CN(C(=O)c2cnc(C)cn2)C[C@H]1c1n[nH]c(C)n1 | 9%
Cc1cc(N2CCC(C)CC2)nc2ccc(NC(=O)Cc3ccccc3Br)cc12 | -19%
CCCCn1nc(CCOC)nc1-c1ccc(C(=O)N2CCOCC2)cc1 | -10%
CCN(CC)C(=O)c1sc2c(c1C)c(=O)n(-c1ccc(C)c(C)c1)c(=O)n2Cc1cc(=O)n2c(C)cccc2n1 | -7%
Cc1noc2ncnc(N3CCC4(CC3)CC(c3ccccc3)CN(C)C4)c12 (stereo not drawn) | 11µM*
CC1(c2ccccc2)N(Cc2ccccc2C#N)C(=O)OC12CCN(C(=O)Cc1cccc(F)c1)CC2 (stereo not drawn) | 11µM*
CNC(=O)[C@@H](c1ccccc1)N1CCC[C@H]1C(=O)NC1CCCCC1 | 3%[44.1 µM]
COc1ccc(OC)c2nc(-c3cccc(Cl)c3)c(CN3CC(O)C3)cc12 | -9%
CCOc1ccc(NC(=O)Nc2nnc(N3CCCCC3C)s2)cc1 (stereo not drawn) | 11µM*
O=C(Nc1cccc(C(F)(F)F)c1)c1cnc2c(c1)N(C(=O)CCc1ccccc1)CCC2 | i
CCOCCN1C(=O)COC[C@@H]1[C@H](O)c1ccc(NC(C)=O)cc1 | 14%[44.1 µM]
CCOCCn1c(=O)[nH]c2cc(C(=O)NCCc3ncccc3C)ccc21 | -28%
O=C1CC(c2noc(Cc3ccc(F)cc3)n2)CN1c1ccc(F)cc1 (stereo not drawn) | -23%
SMILES | Pf Dd2 inh
COc1ccc(NC(=O)C(=O)NCCc2ccc(OC)c(OC)c2)c(OC)c1 | -16%
CCc1ccc(NC(=O)N(Cc2ccc(C)cc2)Cc2cccn2-c2nnc(N3CCCC3=O)s2)cc1 | 13µM*
COc1ccc(C(=O)N2CCN(C(=O)CS(=O)(=O)c3ccccc3)C[C@@H]2C(=O)N[C@H]2CCCNC2=O)cc1 | 21%
O=C(c1cc2ccc3cccnc3c2[nH]1)N1CCCCC1 | 7%
Cc1cccc(-n2c(-c3ccco3)nc3c(cnn3-c3ccccc3C)c2=O)c1 | i
COc1ccc(NC(=O)c2c(C)oc3ccn(Cc4cccc(F)c4)c(=O)c23)cc1F | -17%
CCCNC(=O)N1CC(c2nc(CCOc3cccc(C)c3)no2)C1 | i
O=C1C(N2CCN(S(=O)(=O)c3cccs3)CC2)CCN1CCc1ccccc1 (stereo not drawn) | -19%
Cc1ccc(-c2nnc(Nc3ccc(F)cc3)c3ccccc23)cc1S(=O)(=O)N1CCN(C)CC1 | 10µM*
COc1ccc(CN2C[C@@H](F)[C@@H](OCc3nc4ccncc4[nH]3)C2)cc1 | -23%[44.1 µM]
Cc1nnc([C@H]2CCN(c3ccc(C#N)cn3)C2)o1 | 1%[44.1 µM]
O=C(NCC(c1cccnc1)N1CCN(Cc2ccccc2)CC1)C(=O)Nc1ccc(Cl)cc1 (stereo not drawn) | 14µM*
O=C(COc1ccccc1)N1CCC(O)(c2csc(CN3CCc4ccccc4C3)n2)CC1 | -8%
Cn1nc(C(=O)N2CCN(c3ccc(Cl)cc3)CC2)c2c1-c1ccccc1SC2 | 9%
O=C(c1nnc(CN2CCN(c3ccccn3)CC2)n1Cc1ccccc1)N1CCC[C@@H]1c1ccc(Br)cc1 | i
COc1cccc(-c2ccccc2NC(=O)C2CCN(Cc3ccc(F)cc3)CC2)c1 | 7.9µM*
COCCNC(=O)N1CCc2nc(N3CCN(C)CC3)[nH]c(=O)c2CC1 | i[5.79 µM]
CCN1CCCCC12Cc1ccccc1CN(C(=O)CCC(=O)O)C2 (stereo not drawn) | -19%
